# Test results: the OligoGym collection
# Molecular target: DNTTIP1
# Test: pooled miR-30 sensor sort-seq; sequence = guide strand
# Conditions: shRNA
# Further: reference of the scale not given here.
row,Sequence,sensor-assay potency score (higher = more potent)
1,TAGAACCACATGCTAGTCTGGG,-0.495
2,TTTGGTTTCCATACCATGCCGG,-0.318
3,TTTATCATTATGTTCCAAGGGT,0.164
4,TGAGTCACTACAAACTCGCTCA,-0.249
5,TTGGTTTCCATACCATGCCGGC,-0.684
6,TTGATGTAGATTCTTCCTCTGG,-0.475
7,TTCCTCTAGCTTCAGATCCAGG,-1.66
8,TACTTGTTGAAGACAGTCTGGA,0.302
9,TGAAACTTGTTGTCATCTGTGA,0.435
10,TTTCAATTCCTCTAGCTTCAGA,-0.665
11,TATACTTTCTCATCTTCTCCAC,0.0054

# Molecular target: DOCK11
# Test: as above
# Conditions: shRNA
row,Sequence,sensor-assay potency score (higher = more potent)
1,TTCACTATAATGGACATCCATC,-1.02
2,TTGAACTAAACTGTCGGTGTTG,-0.114
3,TTCAATATTGCTATCATCGTAG,0.383
4,TTGCTTTATGCAACCAGCCTTG,-0.849
5,TGATCTTAGATAACTATCCAAG,-1.04
6,TTTTGTATGCATAACTTCCAGA,-0.169
7,TTCTTGAACTAAACTGTCGGTG,-0.436
8,TAAACTGTCGGTGTTGATCTGA,0.463
9,TTGATCTTCTTTAATTAGCCGC,-0.638
10,TTTCTTGAACTAAACTGTCGGT,0.142
11,TTTAGCTGTCCTGTGCACCTTC,0.773
12,TTCTCTTCCAACAAGTATGTGG,-0.568

# Molecular target: DOCK1
# Test: as above
# Conditions: shRNA
row,Sequence,sensor-assay potency score (higher = more potent)
1,TTGTACTGTTCGTCTCCTCTGC,0.121
2,TTCGTAACGTGTAACCTCGGTA,-0.19
3,TATTATATCTGTTACATCCATC,-0.566
4,TTAGAGTCCTGTGATGACCTGT,0.59
5,AACACTTTTGTCAACTTCGTGT,0.131
6,TATCTTGTGTTGACCAAGGTTG,-0.193
7,TAACAGTCTCAAACCAGCGTGG,-0.364
8,TTCGACTTCATGATCCAGCTTG,0.58
9,TTTCACATCGTTGACGATCGTT,-0.0463
10,TTTCGTAACGTGTAACCTCGGT,0.0583
11,TAACACTTTGTACTGTTCGTCT,-0.198
12,TTAACAGTCTCAAACCAGCGTG,-0.984
13,TTAGACTTTTTTCGTAACGTGT,-0.535
14,TTCTTTGTTCTCGTCGTGCATG,-1.13
15,TTTCGTTCTCATACTGCTCGGC,0.184
16,TTATACATCATCACTACACAGC,-0.419
